Source: PubChem BioAssay (National Center for Advancing Translational Sciences (NCATS))
S2 tox – Viability Counterscreen for Primary qHTS for Inhibitors of ATXN expression; S2 cells (HEK-293 line with an ATXN2-luciferase reporter) viability, CellTiter-Fluor protease fluorescence, 24 h; Potency, µM (top dose mostly 56.7 µM), most hits filed as cytotoxic; 400,000 tested, 0.49% active; AID 651635, 2014; note: nearly all actives have a fitted effect of over 40% in size
GLP-1R inv ag – qHTS of GLP-1 Receptor Inverse Agonists (Inhibition Mode). Glucagon-like peptide 1 receptor (Homo sapiens), P43220. HEK293 GLP-1R CRE-luciferase, luminescence, 24 h; GLP-1R form is constitutively active. Potency, µM (doses to about 38.3 µM), actives largely listed as inhibitors. 410,000 tested, 1.6% active; note: nearly all actives have a fitted effect of over 55% in size
Target sequence (P43220 whole entry, looked up): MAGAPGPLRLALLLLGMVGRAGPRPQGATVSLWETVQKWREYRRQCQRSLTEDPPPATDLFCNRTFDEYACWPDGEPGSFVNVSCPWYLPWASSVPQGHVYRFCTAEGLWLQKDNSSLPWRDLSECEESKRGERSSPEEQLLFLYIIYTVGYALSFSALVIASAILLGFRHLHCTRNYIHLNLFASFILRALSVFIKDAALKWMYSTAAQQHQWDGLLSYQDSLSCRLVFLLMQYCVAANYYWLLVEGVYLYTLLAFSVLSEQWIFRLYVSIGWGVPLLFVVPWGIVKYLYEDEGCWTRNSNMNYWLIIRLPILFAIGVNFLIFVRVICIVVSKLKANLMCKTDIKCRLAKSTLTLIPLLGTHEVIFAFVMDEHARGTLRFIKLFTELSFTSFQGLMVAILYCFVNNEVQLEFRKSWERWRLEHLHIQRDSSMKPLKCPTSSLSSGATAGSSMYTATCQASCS
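qHTS in 1536-well format: reporter HEK293 cells expressing constitutive GLP-1R activity in DMEM + 10% Nu serum, 24 hr with compounds at 37 deg C, luminescence read after 12 min with detection reagent.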
GLP-1R agonist – qHTS of GLP-1 Receptor Agonists. HEK293 GLP-1R CRE-luciferase, luminescence, 4-6 h; cells express a hypersensitive GLP-1R form. Potency, µM (series often up to 45.6 µM), hits mostly activators. 380,000 tested, 0.007% active. AID 624172, 2012
ATXN2 expr inh – Primary qHTS for Inhibitors of ATXN expression. HEK-293 ATXN2-luciferase reporter, luminescence, 24 h. AID 1745845, 2022. Potency, µM (doses to about 57 µM), actives largely listed as inhibitors. 360,000 tested, 0.72% active; note: nearly all actives have a fitted effect of over 55% in size
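qHTS (up to 57 uM final) was run with 24 h compound exposure of reporter cells at 37 °C. Each well was multiplexed: SteadyGlo luminescence measured ATXN2-luciferase expression after a fluorogenic Gly-Phe-AFC viability readout (25 uM final).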
TGFb SMAD3 inh – qHTS for Inhibitors of TGF-b; HepG2 CAGA-GFP TGF-b/SMAD3 reporter, GFP fluorescence, 18 h; TGF-beta stimulated, 500 pg/mL final; Potency, µM (series often up to 46.1 µM), actives largely listed as inhibitors; 410,000 tested, 1.2% active; note: nearly all actives have a fitted effect of over 65% in size
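HEPG2 CAGA-GFP cells (1000/well, DMEM with 1% FBS) were pre-incubated 2 h at 37 degrees C, given compound by pin tool, then stimulated with TGF-beta at 500 pg/mL final for 18 h before per-cell GFP fluorescence imaging.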
HepG2 viability – qHTS for Inhibitors of TGF-b: Cytotox Counterscreen | AID 588856, 2011 | HepG2 CAGA-GFP viability, ATP luminescence, 18 h | Potency, µM (highest dose often 46.1 µM), actives largely listed as cytotoxic | 410,000 tested, 0.76% active
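CellTiter-Glo luminescence gave cytotoxicity after 18 hours at 37 degrees C. The cells were HepG2 CAGA-GFP in 1% FBS DMEM, stimulated with 500 pg/mL TGF-beta after compound addition. %Activity was normalised to no-cell wells (complete cell-killing) and DMSO (no toxicity), and curves were fitted and classified.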
Hits are given with their value; i = inactive; ? = inconclusive; nt = no result shown; ! = not active in a repeat; [ ] = another dose, or the depositor's remark. Hits are enriched below; roughly 3.7% of the tested compounds scored in any of these assays. Calls come from the whole dose curve; as a rule, active = well fitted curve in the direction sought with a large enough effect; inconclusive = small, poorly fitted or top-dose-only effect, or another doubt; inactive = no such curve, though single readings can be large; an effect the other way counts as inactive or inconclusive.

SMILES	S2 tox	GLP-1R inv ag	GLP-1R agonist	ATXN2 expr inh	TGFb SMAD3 inh	HepG2 viability
CC(C)(C)n1ncc2c(=O)n(Cc3c(Cl)cccc3Cl)cnc21	nt	nt	nt	nt	i	i
N/C(=N\S(=O)(=O)c1cc(C(F)(F)F)cc(C(F)(F)F)c1)c1ccc(Cl)cc1	?	2.5µM	i	?	10µM	i
C[C@@H]1C(=O)N(S(=O)(=O)c2ccc([N+](=O)[O-])cc2)[C@H]1c1ccccc1	nt	nt	nt	nt	i	i
C#C[C@]1(O)CC[C@@H]2[C@H]3CCC4=CC(=O)CC[C@H]4[C@H]3C(=C)C[C@@]21CC	nt	nt	i	nt	nt	nt
O=C(c1ccc(Br)cc1)c1cc([N+](=O)[O-])ccc1N1CCOCC1	?	1.4µM	i	nt	?	i
CCOC(=O)C1=C(C)OC(=Cc2ccccc2)C1=O	i	i	i	nt	i	i
CN(CC(=O)Nc1cccc(F)c1)C(=O)c1cn(-c2ccccc2)nc1-c1ccc(F)cc1	?	?	i	nt	22µM	i
S=C(NCc1ccccc1)Nc1cccc2ccccc12	i	10µM	i	i	?	i
Cc1ccc(-n2ncc(C(=O)Nc3ccc(Cl)cc3)c2C2CCNCC2)cc1C	?	i	i	?	i	i
CCC1CC=CC2C1C(=O)N(Cc1ccccc1)C2c1ccc(OC)c(Cl)c1 (stereo not given)	nt	nt	nt	nt	?	i
CCc1nn(CC(=O)NCC(C)c2ccccc2)c(=O)c2cc3c(OC)cccc3n12 (stereo not given)	i	i	nt	i	i	i
CN1CCC(Nc2ncc3ncnc(Nc4ccc(F)c(Cl)c4)c3n2)CC1	?	nt	i	28.2µM	nt	nt
COc1cc(NC(=O)Cn2ncc(Cl)c(Cl)c2=O)c(C)cc1[N+](=O)[O-]	17µM	i[0.307 µM]	i	27µM	?	i
Cc1ccc(Cl)cc1NC(=O)C[n+]1ccc(Cc2ccc([N+](=O)[O-])cc2)cc1	i	?	i	i	i	i
O=C(CSc1cccc2cccnc12)Nc1ccc(S(=O)(=O)N2CCOCC2)cc1	11.2µM	?	i	12.6µM	?	i
Cc1ccc(NC(=S)NCC(C)CSc2ccc(Cl)cc2)cc1 (stereo not given)	i	i	i	i	i	i
COc1cccc(C(=O)N2CCc3c(C(=O)NC(C)c4ccco4)c(OC)cc(=O)n3CC2)c1OC (stereo not given)	i	nt	nt	nt	nt	nt
O=C(CCCc1ccccc1)c1ccc2c(c1)OCCO2	i	?	i	10µM	i	i
Cc1ccc(-n2c(-c3ccccc3)nsc2=NC#N)cc1	nt	nt	nt	nt	i	i
O=C(C=P(c1ccccc1)(c1ccccc1)c1ccccc1)c1ccccc1-c1ccccc1C(=O)C=P(c1ccccc1)(c1ccccc1)c1ccccc1	nt	?	i	?	1µM	1.6µM
Cc1ccc(NNC(=O)c2c(C)noc2C)cc1Cl	?	?	i	nt	i	i
CCOc1ccc(-c2nnc(N3CCCCC3)c3ccccc23)cc1	28µM	?	i	?	i	i
COc1ccc(Cn2c(SCc3ccc(C(=O)NC4CCCCC4)cc3)nc3ccncc32)cc1	i	?	nt	?	13µM	i
CSc1nnc(NC(=O)c2cc(=O)c3cc(C)cc(C)c3o2)s1	25.1µM	i	i	i	i	i
O=C(Nc1ccc(S(=O)(=O)N2CCOCC2)cc1)c1ccc(Cl)cc1Cl	i	i	i	nt	i	i
SMILES	S2 tox	GLP-1R inv ag	GLP-1R agonist	ATXN2 expr inh	TGFb SMAD3 inh	HepG2 viability
Cc1ccc(C(=O)OCC(=O)Nc2ccccc2C(F)(F)F)cc1S(=O)(=O)N1CCCCC1	i	10µM	i	i	i	i
O=C(Cc1ccc(Br)cc1)N1CCN(c2ccccc2O)CC1	i	11µM	i	i	?	i
COc1ccc(C(NC(=O)c2cccnc2)c2cc(Cl)c3cccnc3c2O)cc1OC (stereo not given)	i	?	i	15.8µM	?	i
C=CC1=C(C(=O)O)N2C(=O)[C@@H](NC(=O)C(=NO)c3csc(N)n3)[C@H]2SC1	nt	nt	nt	i	nt	nt
C=CCc1ccccc1OCC(O)CN1CCN(CCN2C(=O)c3cccc4cccc(c34)C2=O)CC1 (stereo not given)	?	?	i	28µM	14µM	i
Cc1ccc(-n2cc(C(=O)c3cc(Cl)ccc3O)cc(C#N)c2=O)cc1	i	?	i	i	?	i
COc1ccc(CCC(=O)NCCc2csc(-c3ccc(F)cc3)n2)cc1	nt	?	nt	nt	8.9µM	i
Cn1nnnc1Sc1ncnc2scc(-c3cc4ccccc4o3)c12	13µM	nt	i	5.6µM	2.5µM	4.5µM
Nc1nonc1-c1nc2ccccc2n1CC(=O)N/N=C\c1ccc(-c2ccc(Cl)cc2)o1	i	10µM	i	?	i	i
Cc1cc(OCCCCCNCCO)cc(C)c1Cl	i	i	i	?	?	11µM
Cc1ccccc1C1=NC(C(F)(F)F)(C(F)(F)F)c2c(n(C)c(=O)n(C)c2=O)N1	i	i	i	i	i	i
COc1cc(=O)n2c(c1C(=O)N(C)Cc1nonc1C)CCN(Cc1cccc3ccccc13)CC2	i	nt	nt	nt	nt	nt
Clc1ccc(CNc2nc(CN3CCOCC3)nc3scc(-c4ccccc4)c23)cc1	?	3.16µM	i	i	?	i
CCn1cc(CCC(=O)NC2CCCC2)c2ccccc21	i	?	i	i	i	i
COc1ccc(/C=C/C(=O)c2cc(F)ccc2OC(=O)c2ccccc2OC)cc1OC	?	?	i	?	11.2µM	i
Cc1ccccc1OCc1n(CC(=O)OC2CC(C)CCC2C(C)C)c2ccccc2[n+]1C (stereo not given)	25µM	?	i	?	7.9µM	16µM
COC(=O)c1ccc(Nc2nnc(-c3ccc(C)c(S(=O)(=O)N4CCN(C)CC4)c3)c3ccccc23)cc1	nt	?	nt	nt	i	i
Nc1c(Br)cc(C=O)cc1Br	nt	nt	nt	nt	i	i
C[C@@H](c1ccccc1)N1C[C@H](COCc2ccccc2)Oc2cc(N3CC[C@H](N(C)C)C3)ccc2S1(=O)=O	15.8µM	?	i	?	nt	nt
O=C(Nc1c(Cl)cc2c(c1Cl)Cc1cc([N+](=O)[O-])ccc1-2)C(Cl)Cl	?	i	i	i	7.1µM	i
CCCCCCCCCCS(=O)(=O)N/N=C/c1ccc(O)cc1	i	?	i	i	12.6µM	i
CCn1c2ccccc2c2cc(NC(=O)c3cc(OC)cc(OC)c3)ccc21	?	?	i	i	?	i
N#Cc1c(Cl)nsc1NC(=O)c1ccccc1	i	i	i	i	3.5µM	i
O=[N+]([O-])c1ccc(CS(=O)c2ccccc2)cc1 (stereo not given)	i	i	i	i	?	i
CCCCC(=O)N1C/C=C\C(c2ccc(OC)cc2)N(Cc2ccc(F)cc2)C(=O)C1Cc1ccccc1 (stereo not given)	nt	nt	nt	nt	?	i
